# PubChem BioAssay AID463173 (ICCB-Longwood Screening Facility, Harvard Medical School, 2010)
# About 1,700 (3.3%) of roughly 52,000 compounds were called active. Only a selection was taken, and actives are over-represented in it overall. Values without a mark were called inactive. Rule as the data show it: active = survival mostly below about 52% (no sharp cut-off); inactive = mostly above about 56%.
# Test system: Wild type
# Assay: growth inhibition of S. aureus wild type versus tarO mutant, primary screen, teichoic acid synthesis inhibitors, RN4220, OD600 (AID 463173)
# Conditions: S. aureus RN4220 wild type/DeltatarO growth, OD600, 18 h, active compounds read low, screened at 18.75 µg/mL (by protocol)
row,Structure (SMILES),survival
1,CCOC(=O)c1sc2cccc(F)c2c1S(=O)(=O)Nc1ccccc1F,124%
2,O=C(CSc1n[nH]c(-c2ccc(F)cc2)n1)NCCc1ccccc1,120%
3,O=S(=O)(Nc1ccc(O)c(Sc2nc3ccccc3s2)c1)c1cc(Cl)ccc1Cl,0% (active)
4,COc1ccc(-n2ccnc(NCCc3ccc(Cl)cc3)c2=O)cc1OC,47%
5,Cc1cccc(CCNC(=O)c2nn(C)c3c2CSc2ccccc2-3)c1,87%
6,Cc1cnc2c(c1SCC(=O)N(C)c1ccccc1)c(=O)n(C)c(=O)n2C,100%
7,COc1cc(OC)c(N(C)C(=O)CSc2c3c(nc4ccc(Cl)cc24)CCCC3)cc1Cl,2% (active)
8,CCc1ccccc1NS(=O)(=O)c1ccc2c(c1)CCN2C(=O)C1CC1,72%
9,O=C(NCc1ccccc1Cl)c1cc2c(s1)-c1ccccc1SC2,74%
10,CC1CCCN(C(=O)Cn2ncc3c([nH]c4ccccc43)c2=O)C1 (stereo unspecified),81%
11,CCOC(=O)c1cccnc1SCC(=O)N(CC)c1cccc(C)c1,70%
12,CC1=NN(C(C#N)c2ccccc2)C(C)(C)C1 (stereo unspecified),113%
13,COc1ccc(N(Cc2cccs2)C(=O)c2ccc(OCC(C)C)cc2)cc1,113%
14,COC(=O)c1ccccc1NC(=O)c1ccc(-c2nc(COc3ccccc3)c(C)o2)cc1,135%
15,CC(=O)N1c2ccccc2CC1C(=O)N1CCN(c2ccccc2F)CC1 (stereo unspecified),71%
16,OCCN(CCO)c1ncnc2c1cnn2-c1ccc(F)cc1,1% (active)
17,CCc1ccc(N2CCn3c2nc2c3c(=O)n(CCCc3ccccc3)c(=O)n2C)cc1,88%
18,CC1CCN(S(=O)(=O)c2ccc3c(c2)oc(=O)n3CC(=O)N2CCCCC2)CC1,76%
19,CCOC(=O)N1CCN(C(=O)c2c(C)nn(-c3cccc(C)c3)c2-n2cccc2)CC1,-3% (active)
20,CC(=O)c1ccc(S(=O)(=O)Nc2ccc(-c3ccc(N4CCCCCC4)nn3)cc2)cc1,83%
21,CCOc1ccc(-c2cc(NC(=O)Nc3ccccc3Cl)c(C(=O)OC)s2)cc1,50%
22,Cc1ccc(-c2nc(CCNC(=O)C(=O)Nc3ccc(C)cc3C)cs2)cc1,53%
23,Cc1cc(C)n(-c2nc3ccccc3nc2Nc2ccc(Cl)c(C(=O)OC(C)C)c2)n1,84%

row,Structure (SMILES),survival
1,CCN(CC)C(=O)CSc1nc2cc3c(cc2c(=O)n1CCCC(=O)NCc1ccc(OC)cc1)OCO3,82%
2,CC(C)c1ccc(NC(=O)C(Cc2ccccc2)n2cccc2)cc1 (stereo unspecified),13% (active)
3,COc1cc(OC)c(NC(=O)Cn2c(=O)nc(-c3ccccc3)c3ccccc32)cc1Cl,68%
4,COc1ccc(C2=C(Nc3ccc(C)cc3C)c3ccccc3C2=O)cc1,76%
5,Fc1ccccc1C(NCCc1ccc(Cl)cc1)c1nnc(-c2ccccc2)o1 (stereo unspecified),-1% (active)
6,O=S(=O)(c1ccc(-c2csc(=Nc3ccc(F)cc3)n2CCCCCCO)cc1)N1CCCC1,55%
7,COc1ccc(NC(=O)Cn2c(=O)oc3cc(S(=O)(=O)N4CCCC4)ccc32)cc1OC,79%
8,Cc1ccc2c(CNCCc3ccc(Cl)cc3)c(C(=O)O)n(Cc3ccc(F)cc3)c2c1,4% (active)
9,COc1ccccc1CNC(=O)CN1C(=O)c2cccnc2Oc2ccccc21,64%
10,CN(C)N1C(=O)CC(N2CCCC2)C1=O (stereo unspecified),101%
11,COc1ccc(CCNC(=O)Cn2nc(C)n3c(cc4occc43)c2=O)cc1OC,86%
12,Cc1cc(=O)n(Cc2cccc(Cl)c2)c2c1c(C)nn2C,66%
13,CSc1ccc(CCNC(=O)c2csc3c2CCCCC3)cc1,69%
14,Cc1ccccc1NC(=O)c1c(NC(=O)C(F)(F)F)sc2c1CCCCC2,1% (active)
15,O=S(=O)(Nc1ccc(Br)cc1F)c1ccc2nc(-c3ccccc3)[nH]c2c1,71%
16,Cn1c(=O)c(=O)n(C)c2cc(NS(=O)(=O)c3ccc(Br)cc3)c(Cl)cc21,65%
17,O=C(CC1N=C2c3ccccc3N=C(SCc3ccccc3F)N2C1=O)NCc1cccs1 (stereo unspecified),75%
18,Cc1ccc(N2CCN(c3nc4ccc(C)cc4n4nnnc34)CC2)c(C)c1,76%
19,O=C(c1ccccc1)N(Cc1ccco1)Cc1cccs1,82%
20,CCOC(=O)c1cnc2c(C)cc(C)cc2c1NCCc1ccc(OC)c(OC)c1,75%
21,CCNC(=O)c1cc2n(n1)CCCN(Cc1ccc(C)cc1)C2=O,22%
22,Cc1cc(NC(c2nnc(-c3ccccc3)o2)c2ccccc2F)ccc1Br (stereo unspecified),9% (active)
23,COc1ccc(OCC(=O)NCc2ccc3c(c2)CCN3C(=O)c2cccc(C)c2)cc1,72%

row,Structure (SMILES),survival
1,CCc1nc2ccc(C(=O)N3CCN(c4ccccc4F)CC3)cc2nc1CC,68%
2,O=C(Nc1ccc(F)cc1)[C@H](Cc1ccccc1)N1Cc2ccccc2C1=O,91%
3,O=[N+]([O-])c1ccc(S(=O)(=O)NCc2nc3cccnc3n2Cc2ccccc2Cl)cc1,74%
4,CCOCCc1nn2c(=O)cc(COC(=O)c3ccc4c(c3)OCO4)nc2s1,133%
5,CCCn1c(SCC(=O)N2CCCC2)nnc1C(C)C,105%
6,Nc1nc2nc(-c3ccc(Cl)cc3)cc(C(F)(F)F)n2n1,144%
7,Cc1ccc(C)c(N2CCN(C(c3ccccc3)c3nnc(-c4ccccc4)o3)CC2)c1 (stereo unspecified),1% (active)
8,COc1cccc(-c2ncnn2-c2sc3c(c2C#N)CCCCC3)c1OC,72%
9,Cc1ccc(NC(=O)Cn2c(=O)n(Cc3ccccc3)c(=O)c3sc4ccccc4c32)cc1,93%
10,CCN1CCN(c2csc3ccc(Br)cc3c2=O)CC1,83%
11,Cc1csc2nc(COC(=O)c3ccccc3NC(=O)c3ccc(C(C)(C)C)cc3)cc(=O)n12,55%
12,Cc1ccc2cccc(NC(=O)C(C)Oc3ccc(Cl)cc3Cl)c2n1 (stereo unspecified),-9% (active)
13,CCn1c2ccccc2c2cc(CN3CCN(Cc4ccc(Br)cc4)CC3)ccc21,3% (active)
14,COc1ccccc1NC(=O)CSc1nc(-c2ccccc2F)nc2cc(=O)[nH]n12,73%
15,Cc1ccccc1C(=O)Nc1cccc(-c2cn3cccnc3n2)c1,105%
16,Cc1ccc2sc(N3CCN(C(=O)C4COc5ccccc5O4)CC3)nc2c1C (stereo unspecified),148%
17,COc1ccc(Nc2ncnc3sc4c(c23)CCCC4)cc1,73%
18,COc1ccc(CN2C(=O)N(c3cccc(C)c3)C(=O)C2CC(=O)Nc2ccc(F)cc2)cc1OC (stereo unspecified),73%
19,CCOC(=O)Cn1c(=O)n(CC2CCCO2)c2nc(-c3ccc(CC)cc3)nc(C(N)=O)c21 (stereo unspecified),81%
20,CCOC(=O)C1CCN(C(=O)c2ccc(-n3ccc4ccccc43)s2)CC1,71%
21,Cc1ccc(CNC(=O)Cn2c(=O)ccc3cc(S(=O)(=O)N4CCC(C)CC4)ccc32)cc1,10% (active)
22,Cc1cccc(-n2ncc3c(Nc4c(C)cc(C)cc4C)ncnc32)c1,83%
23,Cc1ccc(NC(=O)CCCn2nc(C)c3c(C)n(-c4ccccc4)nc3c2=O)c(Cl)c1,113%

row,Structure (SMILES),survival
1,O=C(CN1C(=O)C2(SCC(=O)N2c2cccc(F)c2)c2ccccc21)NCc1ccccc1Cl (stereo unspecified),80%
2,Cc1cc(C)c(NC(=O)C(=O)NCCc2csc(-c3ccc(F)cc3)n2)c(C)c1,76%
3,CC1(c2ccccc2)CC(C)(C)N(C(=O)c2cccc(Cl)c2)c2ccccc21 (stereo unspecified),6% (active)
4,O=C(NCCc1ccccc1)C(=O)NCC(c1ccco1)S(=O)(=O)c1cccs1 (stereo unspecified),75%
5,Cc1ccc(S(=O)(=O)NCC(c2ccc(N(C)C)cc2)N2CCc3ccccc32)cc1C (stereo unspecified),129%
6,O=c1c2ccccc2n(Cc2ccccc2Cl)c(=O)n1CCc1ccccc1,15% (active)
7,COc1cc(NS(=O)(=O)c2cc3c(cc2C)n(C)c(=O)c(=O)n3C)cc(OC)c1,54%
8,O=C(Nc1ccc(Cl)c(-c2nc3ccccc3o2)c1)c1cccc2c(Cl)cccc12,67%
9,Cc1ccc(OCC(=O)Nc2cccc(C(=O)OCc3cc(=O)n4c(C)csc4n3)c2)cc1,69%
10,CCOc1ccc(NC(=O)NCc2cccn2Cc2ccccc2)cc1,64%
11,N#CCNC(=O)c1sc2ccccc2c1Cl,107%
12,N#Cc1c(/N=C/c2ccc3c(c2)OCO3)oc(-c2ccccc2)c1-c1ccccc1,115%
13,CCCN1CCN(CCCNC(=O)c2ccc3c(c2)sc2nc(-c4ccc(OC)cc4)cn23)CC1,81%
14,CSc1cccc(NS(=O)(=O)c2cn(C)c(C)n2)c1,59%
15,Cc1ccc2c(c1)C(C)(c1ccccc1)CC(C)(C)N2C(=O)c1ccc(F)cc1 (stereo unspecified),-2% (active)
16,COc1ccc(S(=O)(=O)N2CCN(Cc3ccc4c(c3)OCO4)CC2)cc1OC,78%
17,CCN(CC)c1nc2c(S(=O)(=O)c3ccccc3)nnn2c2ccc(Cl)cc12,9% (active)
18,COc1cc(-c2ccno2)ccc1S(=O)(=O)N1CCN(c2ccc(F)cc2)CC1,63%
19,O=C(COc1ccccc1Cl)N(Cc1ccco1)Cc1ccco1,81%
20,Cc1cc(=O)[nH]c2nnc(SCc3c(F)cccc3Cl)n12,140%
21,Cc1cc(C)c2sc(N3CCN(C(=O)c4ccc(N(C)C)cc4)CC3)nc2c1,136%
22,O=C(/C=C/c1ccco1)OCCN1CCOCC1,92%
